Pf Dd2 inh: blocks growth of Plasmodium falciparum Dd2 parasites; AID 1159554; 2.3% of 94,000 active; activity change, % at 10 µM; P. falciparum Dd2 growth, SYBR Green, 72 h; active compounds read low; in the data active = activity change below about -80%; inconclusive = no clear call, values can overlap the other calls
C diff HTS: blocks growth of Clostridium difficile; Clostridium difficile clinical isolate growth, OD600, 24 h; active compounds read low; growth activity, negative = inhibition, % at 16 µg/mL (by protocol); 0.25% of 86,000 active;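 active = mean growth activity at or below -80% and every replicate also at or below -80%; inconclusive = mean at or below -80% but some replicate above -80%; inactive = mean growth activity above -80%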;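 also: 0% = DMSO wells and -100% = levofloxacin 16 µg/mL wells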
T cruzi growth-1: inhibitors of T. cruzi proliferation | AID 624255 | T. cruzi beta-gal in NIH3T3, GalScreen luminescence, 90 h | 5.9% of 77,000 active | inhibition, % at 8.34 µM;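 active = mean inhibition above about 93%, with at least 55% of replicates each passing it, limit read from the data, passing the limit was not always enough; inconclusive = only one of those two conditions holds; inactive = neither condition holds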
T cruzi growth-2: Trypanosoma cruzi proliferation inhibition; shares compounds with T cruzi growth-1; T. cruzi beta-gal in NIH3T3, GalScreen luminescence, 90 h; inhibition, % at 8.35 µM; 72% of 5,600 active; AID 651739;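 active = mean replicate inhibition above about 95% and at least 55% of replicates individually reaching it, limit read from the data; inconclusive = only one of the two criteria is met; inactive = neither criterion is met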
T cruzi growth-3: blocks T. cruzi growth in NIH3T3 host cells; shares compounds with T cruzi growth-1; T. cruzi beta-gal in NIH3T3, GalScreen luminescence, 90 h; inhibition, % at 2.09 µM; 21% of 5,600 active;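 active = mean inhibition above about 95%, with at least 55% of replicates also reaching it, limit read from the data; inconclusive = meets just one of the two conditions; inactive = meets neither condition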;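 also: plate controls were neutral control median for no effect and positive control median for full effect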
3T3 cytotox: kills mouse NIH/3T3 fibroblasts. shares compounds with T cruzi growth-1. NIH/3T3 viability, CellTiter-Glo ATP luminescence, 90 h. cytotoxicity (signal decrease), % at 8.35 µM. 14% of 5,600 active. AID 651742;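 active = mean signal decrease across replicates above about 35% based on untreated-well scatter, with enough replicates individually passing, limit read from the data; inconclusive = no rule stated though some were filed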;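 also: 0% = median of neutral control wells and 100% = median of positive control wells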
3T3 cytotox 2: NIH/3T3 (mouse) viability loss; shares compounds with T cruzi growth-1; NIH/3T3 viability, CellTiter-Glo ATP luminescence, 90 h; inhibition, % at 24.9 µM; 56% of 5,600 active; AID 651744;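 active = mean loss of cell viability signal at or above a set limit, and enough replicates individually reaching it; inconclusive = meets only the mean limit or only the replicate share; inactive = meets neither condition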;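 also: 0% = median of neutral control wells and 100% = median of positive control wells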
* = called active by the depositor; ? = inconclusive; / = no result given. In the library only some 6.7% were active in any assay of this set; here they are far more common.

SMILES | Pf Dd2 inh | C diff HTS | T cruzi growth-1 | T cruzi growth-2 | T cruzi growth-3 | 3T3 cytotox | 3T3 cytotox 2
C[C@@H]1CN([C@H](C)CO)S(=O)(=O)c2ccc(C#CCC3CCCC3)cc2O[C@H]1CN(C)C(=O)CN(C)C | -65 | 1 | 113 | / | / | / | /
COc1ccccc1-c1ccc2c(c1)O[C@H](CN(C)S(=O)(=O)c1ccc(C)cc1)[C@H](C)CN([C@H](C)CO)S2(=O)=O | -39 | 19 | 120* | 100* | ? | 18 | 53*
COc1ccccc1-c1ccc([C@H]2[C@H](C#N)N(C(=O)C3CC3)[C@H]2CO)cc1 | -5 | 10 | 105* | 77 | 25 | 7 | ?
C[C@@H]1CCCCO[C@H](CN(C)C(=O)Cc2ccccc2)[C@H](C)CN([C@H](C)CO)C(=O)c2cc(NC(=O)Nc3ccccc3)ccc2O1 | -84* | / | 103* | 98* | 16 | -10 | -15
COc1ccc(C#Cc2ccc([C@H]3[C@H]4CN(C(=O)Nc5ccccc5F)CCCCN4[C@H]3CO)cc2)cc1 | -56 | -8 | 120* | 106* | 60 | 29 | 33*
C[C@@H]1CCCCO[C@H](CN(C)C(=O)Nc2ccc3c(c2)OCO3)[C@H](C)CN([C@H](C)CO)C(=O)c2cc(NC(=O)Nc3ccccc3)ccc2O1 | -47 | 13 | 108* | 111* | 15 | -29 | -23
CN(C)c1ccc2c(c1)[C@H]1C[C@H](CC(=O)N3CCc4ccccc4C3)O[C@@H](CO)[C@H]1O2 | -58 | -1 | 86 | / | / | / | /
COc1ccc2c3c(n(C)c2c1)[C@@H](CO)N(Cc1ccc(Cl)cc1)CC31CCN(C(=O)NC(C)C)CC1 | -69 | -3 | / | / | / | / | /
C[C@@H]1CN([C@H](C)CO)C(=O)c2cc(NS(=O)(=O)c3ccc(Cl)cc3)ccc2O[C@@H]1CN(C)S(=O)(=O)c1ccc(F)cc1 | 23 | 3 | 33 | / | / | / | /
C[C@H](CO)N1C[C@H](C)[C@H](CN(C)Cc2ccccc2)Oc2cc(Br)ccc2S1(=O)=O | -34 | 6 | 89 | / | / | / | /
CN1C(=O)c2cc(NC(=O)c3cccc(F)c3)ccc2OC[C@H]2O[C@@H](CC(=O)NCc3ccccc3)CC[C@H]21 | -5 | 4 | 67 | / | / | / | /
COc1ccc(S(=O)(=O)N2C[C@@H](O)COC[C@H]3O[C@@H](CC(=O)NCc4ccc(Cl)c(Cl)c4)CC[C@@H]32)cc1 | -68 | -2 | 118* | 107* | 25 | 8 | 26
C[C@H]1CCCCO[C@H](CN(C)C(=O)C2CCCCC2)[C@@H](C)CN([C@@H](C)CO)C(=O)c2cc(N(C)C)ccc2O1 | -28 | -6 | 12 | / | / | / | /
N#C[C@H]1[C@@H](c2ccc(C3=CCCC3)cc2)[C@@H](CO)N1S(=O)(=O)c1ccccc1 | -24 | 7 | 61 | / | / | / | /
C[C@@H]1CN([C@H](C)CO)S(=O)(=O)c2ccc(-c3ccc(C#N)cc3)cc2O[C@@H]1CN(C)Cc1cccc(F)c1 | 3 | 18 | / | / | / | / | /
COc1ccc(NC(=O)Nc2ccc3c(c2)C(=O)N([C@@H](C)CO)C[C@@H](C)[C@@H](CN(C)S(=O)(=O)c2ccc(OC)cc2)OCCCC[C@@H](C)O3)cc1 | -73 | -6 | 84 | / | / | / | /
C/C=C/c1ccc2c(c1)O[C@H](CN(C)C(=O)Nc1ccc(F)cc1)[C@@H](C)CN([C@@H](C)CO)S2(=O)=O | -7 | 6 | 7 | / | / | / | /
C[C@H](CO)N1C[C@H](C)[C@H](CN(C)Cc2ccc(Oc3ccccc3)cc2)Oc2c(NC(=O)Nc3ccc4c(c3)OCO4)cccc2C1=O | -13 | -2 | 88 | / | / | / | /
COc1ccc2c3c([nH]c2c1)[C@H](CO)N(Cc1ccc(Cl)cc1)CC31CCN(C(=O)CN(C)C)CC1 | ? | 9 | / | / | / | / | /
CC1=C([C@H](O)CCc2ccccc2)[C@H](CO)n2c(=O)n(-c3ccccc3)c(=O)n2C1 | / | 7 | / | / | / | / | /
C[C@H]1CN([C@@H](C)CO)C(=O)c2cc(C#CCN(C)C)cnc2O[C@H]1CN(C)C(=O)c1cccc(F)c1 | 7 | 2 | -8 | / | / | / | /
COc1ccccc1C#Cc1ccc([C@H]2[C@H](CO)N3CCCCN(S(C)(=O)=O)C[C@@H]23)cc1 | -14 | 4 | ? | 106* | 74 | 39* | 70*
C[C@@H]1CCCCO[C@H](CN(C)C(=O)C2CCCCC2)[C@H](C)CN([C@@H](C)CO)C(=O)c2cc(NC(=O)CCCCCC(=O)Nc3ccccc3N)ccc2O1 | -74 | 1 | 102 | / | / | / | /
C[C@H](CO)N1C[C@H](C)[C@H](CN(C)Cc2ccc(Cl)c(Cl)c2)Oc2ccc(NC(=O)Nc3ccc(C(F)(F)F)cc3)cc2CC1=O | -48 | 7 | 77 | / | / | / | /
O=C(NCc1ccccc1)[C@@]1(Cc2ccccc2)COC(c2ccc(OCCCO)cc2)=N1 | / | 14 | / | / | / | / | /
SMILES | Pf Dd2 inh | C diff HTS | T cruzi growth-1 | T cruzi growth-2 | T cruzi growth-3 | 3T3 cytotox | 3T3 cytotox 2
CC(C)CC#Cc1ccc2c(c1)O[C@H](CN(C)Cc1ccncc1)[C@@H](C)CN([C@@H](C)CO)S2(=O)=O | -69 | 20 | 130* | 94 | 111* | ? | 106*
C[C@@H]1CN([C@H](C)CO)S(=O)(=O)c2ccc(-c3cncnc3)cc2O[C@H]1CN(C)C(=O)C1CCC1 | 8 | 5 | 63 | / | / | / | /
C[C@H](CO)N1C[C@H](C)[C@H](CN(C)Cc2ccccc2)OCCCC[C@H](C)Oc2ccc(NC(=O)Nc3cccc4ccccc34)cc2C1=O | 9 | 47 | 117* | 92 | 63 | 7 | 93*
O=C(C[C@@H]1C[C@@H]2c3cc(NC(=O)C4CCC4)ccc3O[C@@H]2[C@H](CO)O1)NCCc1ccccc1 | -16 | -25 | -56 | / | / | / | /
C[C@H]1CCCCO[C@@H](CN(C)C(=O)Nc2ccc(C(F)(F)F)cc2)[C@@H](C)CN([C@@H](C)CO)C(=O)c2cc(NC(=O)Nc3ccc(C(F)(F)F)cc3)ccc2O1 | 8 | 2 | 126* | 109* | 111* | -7 | 6
Cc1ccccc1S(=O)(=O)N1CCCCN2[C@H](CO)[C@@H](c3ccc(-c4cncnc4)cc3)[C@H]2C1 | -24 | 2 | 73 | / | / | / | /
C[C@@H]1CN([C@H](C)CO)C(=O)c2cc(NC(=O)Cc3ccccc3)ccc2O[C@@H](C)CCCCO[C@H]1CN(C)Cc1ccc2c(c1)OCO2 | -80 | 5 | 31 | / | / | / | /
CCC(=O)N(C)C[C@H]1Oc2cc(-c3ccc(F)cc3)ccc2S(=O)(=O)N([C@H](C)CO)C[C@H]1C | 0 | -10 | 72 | / | / | / | /
COc1ccc(NC(=O)N(C)C[C@H]2OCCCC[C@@H](C)Oc3ccc(NC(=O)Nc4ccc(C(F)(F)F)cc4)cc3C(=O)N([C@H](C)CO)C[C@@H]2C)cc1 | -23 | 1 | 108* | 111* | 106* | -2 | 26*
COc1ccc(NC(=O)N(C)C[C@H]2Oc3c(NS(=O)(=O)c4ccccc4)cccc3C(=O)N([C@H](C)CO)C[C@H]2C)cc1 | -69 | / | 0 | / | / | / | /
C[C@@H]1CN([C@H](C)CO)S(=O)(=O)c2ccc(C#Cc3ccccc3)cc2O[C@H]1CN(C)S(=O)(=O)c1ccccc1F | -75 | 11 | 129* | 98* | 45 | 8 | ?
COc1cccc(S(=O)(=O)N2CCCCN3[C@H](C2)[C@@H](c2ccc(C#CC4CC4)cc2)[C@@H]3CO)c1 | 4 | -2 | 121* | 93 | 93 | 4 | ?

Compound activity as filed in PubChem.
